Assay results: PubChem BioAssay AID1159580 (chemical genetic matrix, 2015)
Several values for one entry are separate records, joined by “and”; a condition that tells them apart may be missing. Identical values can stand only once. The campaign covered roughly 5,500 compounds. About 2,000 (36%) were called active. Inconclusive results (about 18%) are left out. Cut-off read from the data, not from the text of the source: active = normalized growth mostly below about 0.91 (no sharp cut-off); inconclusive = no clear call, values can overlap the other calls; inactive = mostly above about 0.92. This is one part of the list.

Experiment: chemical genetic growth profiling, strain panel (AID 1159580);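 note: tested at 20 µM; growth read once vehicle control cultures reached saturation at 30 °C; 1 = growth at the plate median or of vehicle wells; lower values mean less growth of the strain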
Details: S. cerevisiae deletion strains, growth OD

Measured: normalized growth

NC(=O)N1c2ccccc2CC(=O)c2ccccc21
inactive: locus YAL013W, strain DEP1, hits give low values 0.996 | locus YAL021C, strain ccr4, hits give low values 0.991 | locus YAL026C, strain drs2, hits give low values 0.998 | locus YAL030W, strain snc1, hits give low values 0.993 | locus YBL061C, strain skt5, hits give low values 0.994 | locus YBR009C, strain hhf1, hits give low values 0.942 | locus YBR021W, strain FUR4, hits give low values 0.969 | locus YBR023C, strain chs3, hits give low values 1 | locus YBR171W, strain sec66, hits give low values 0.989 | locus YBR229C, strain ROT2, hits give low values 0.993 | locus YBR231C, strain swc5, hits give low values 0.974 | locus YBR279W, strain paf1, hits give low values 0.99 | locus YCL011C, strain gbp2, hits give low values 0.991 | locus YCL016C, strain dcc1, hits give low values 1.01 | locus YCL029C, strain bik1, hits give low values 0.978 | locus YCL069W, strain vba3, hits give low values 0.956 | locus YCR088W, strain abp1, hits give low values 0.976 | locus YDL005C, strain med2, hits give low values 0.971 | locus YDL035C, strain GPR1, hits give low values 0.996 | locus YDL040C, strain nat1, hits give low values 0.992 | locus YDL074C, strain BRE1, hits give low values 1.03 | locus YDL101C, strain DUN1, hits give low values 0.992 | locus YDL134C, strain PPH21, hits give low values 0.989 | locus YDL185W, strain tfp1, hits give low values 0.976 | locus YDL192W, strain arf1, hits give low values 0.975 | locus YDR001C, strain nth1, hits give low values 0.979 | locus YDR069C, strain doa4, hits give low values 0.963 | locus YDR101C, strain arx1, hits give low values 0.994 | locus YDR137W, strain rgp1, hits give low values 0.991 | locus YDR150W, strain NUM1, hits give low values 1 | locus YDR159W, strain sac3, hits give low values 0.931 | locus YDR162C, strain NBP2, hits give low values 1.02 | locus YDR195W, strain ref2 0.927 | locus YDR297W, strain sur2, hits give low values 0.988 | locus YDR318W, strain mcm21, hits give low values 0.962 | locus YDR334W, strain swr1, hits give low values 0.95 | locus YDR335W, strain msn5, hits give low values 0.973 | locus YDR388W, hits give low values 0.991 | locus YDR392W, strain spt3, hits give low values 0.956 | locus YDR502C, strain sam2, hits give low values 0.994 | locus YEL003W, strain gim4, hits give low values 0.987 | locus YEL037C, strain rad23, hits give low values 0.984 | locus YEL061C, strain CIN8 (second series), hits give low values 0.98 | locus YEL061C, strain CIN8, hits give low values 0.998 | locus YER015W, strain faa2, hits give low values 0.993 | locus YER016W, strain bim1, hits give low values 1.01 | locus YER110C, hits give low values 0.975 | locus YER111C, strain swi4, hits give low values 0.993 | locus YER155C, strain BEM2 (second series), hits give low values 0.97 | locus YER155C, strain BEM2, hits give low values 0.982 | locus YER167W, strain BCK2, hits give low values 0.967 | locus YFR010W, strain ubp6, hits give low values 0.947 | locus YGL078C, strain dbp3, hits give low values 0.99 | locus YGL086W, strain mad1, hits give low values 0.974 | locus YGL167C, strain pmr1, hits give low values 0.968 | locus YGL173C, strain kem1, hits give low values 0.948 | locus YGL227W, strain vid30, hits give low values 1.01 | locus YGL240W, strain doc1, hits give low values 0.948 | locus YGL248W, strain PDE1, hits give low values 0.987 | locus YGL253W, strain hxk2, hits give low values 0.966 | locus YGR078C, strain PAC10, hits give low values 1.01 | locus YGR135W, strain pre9, hits give low values 1 | locus YGR229C, strain SMI1, hits give low values 1 | locus YGR252W, strain gcn5, hits give low values 0.922 | locus YHR013C, strain ard1, hits give low values 0.995 | locus YHR027C, strain rpn1, hits give low values 0.972 | locus YHR030C, strain SLT2, hits give low values 0.983 and 0.997 | locus YHR079C, strain IRE1 (second series), hits give low values 0.968 | locus YHR079C, strain IRE1, hits give low values 0.997 | locus YHR094C, strain hxt1, hits give low values 0.978 | locus YHR129C, strain ARP1, hits give low values 0.99 | locus YHR142W, strain chs7, hits give low values 0.977 | locus YHR200W, strain rpn10, hits give low values 0.97 | locus YIL066C, strain RNR3, hits give low values 0.991 | locus YIL073C, strain SPO22, hits give low values 0.955 | locus YIL125W, strain kgd1, hits give low values 0.998 | locus YIR030C, strain dcg1, hits give low values 0.981 | locus YJL092W, strain hpr5, hits give low values 0.995 | locus YJL095W, strain BCK1 (second series), hits give low values 0.997 | locus YJL095W, strain BCK1, hits give low values 1.02 and 0.994 | locus YJL115W, strain asf1, hits give low values 0.992 | locus YJL129C, strain trk1, hits give low values 0.995 | locus YJL134W, strain LCB3, hits give low values 0.99 | locus YJL154C, strain vps35, hits give low values 0.992 | locus YJL164C, strain tpk1, hits give low values 0.972 | locus YJL166W, strain qcr8, hits give low values 0.941 | locus YJL168C, strain set2, hits give low values 0.985 | locus YJL187C, strain SWE1 (second series), hits give low values 1 | locus YJR043C, strain POL32, hits give low values 0.979 | locus YJR066W, strain TOR1, hits give low values 0.946 | locus YJR075W, strain HOC1, hits give low values 1.05
